Where “and” joins values, the source holds several entries; their conditions need not be identical. Identical values can stand only once. About 2,000 (36%) of roughly 5,500 compounds were called active. Not shown: some 18% with an inconclusive outcome. No stated cut-off is given here; in the data, active means normalized growth mostly below about 0.91 (no sharp cut-off); inconclusive means no clear call, values can overlap the other calls; inactive means mostly above about 0.92. The list shows a part of the results.
Test: chemical genetic growth profiling, strain panel (AID 1159580);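 further: tested at 20 µM; growth read once vehicle control cultures reached saturation at 30 °C; 1 = growth at the plate median or of vehicle wells; lower values mean less growth of the strain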
Conditions: S. cerevisiae deletion strains, growth OD

Measured: normalized growth

CC(=O)Oc1c(C)c(C)c2c(c1C)CCC(C)(CCCC(C)CCCC(C)CCCC(C)C)O2 (stereo unspecified)
inactive: locus YAL021C, strain ccr4, active compounds read low 1 | locus YAL026C, strain drs2, active compounds read low 0.982 | locus YAL030W, strain snc1, active compounds read low 0.976 | locus YBL061C, strain skt5, active compounds read low 0.995 | locus YBR009C, strain hhf1, active compounds read low 0.957 | locus YBR021W, strain FUR4, active compounds read low 1.03 | locus YBR023C, strain chs3, active compounds read low 0.99 | locus YBR171W, strain sec66, active compounds read low 1 | locus YBR229C, strain ROT2, active compounds read low 1.02 | locus YBR231C, strain swc5, active compounds read low 0.995 | locus YBR279W, strain paf1, active compounds read low 0.985 | locus YCL011C, strain gbp2, active compounds read low 0.975 | locus YCL016C, strain dcc1, active compounds read low 0.985 | locus YCL029C, strain bik1, active compounds read low 0.995 | locus YCL061C, strain MRC1, active compounds read low 0.998 | locus YCL069W, strain vba3, active compounds read low 0.982 | locus YCR088W, strain abp1, active compounds read low 0.978 | locus YDL005C, strain med2, active compounds read low 0.979 | locus YDL035C, strain GPR1, active compounds read low 1.01 | locus YDL040C, strain nat1, active compounds read low 0.98 | locus YDL074C, strain BRE1, active compounds read low 1 | locus YDL101C, strain DUN1, active compounds read low 1.03 | locus YDL134C, strain PPH21, active compounds read low 1.02 | locus YDL185W, strain tfp1, active compounds read low 0.983 | locus YDL192W, strain arf1, active compounds read low 1.01 | locus YDR001C, strain nth1, active compounds read low 0.98 | locus YDR069C, strain doa4, active compounds read low 0.983 | locus YDR101C, strain arx1, active compounds read low 0.983 | locus YDR137W, strain rgp1, active compounds read low 0.961 | locus YDR150W, strain NUM1, active compounds read low 1.02 | locus YDR159W, strain sac3, active compounds read low 0.968 | locus YDR162C, strain NBP2, active compounds read low 1.03 | locus YDR195W, strain ref2 0.946 | locus YDR297W, strain sur2, active compounds read low 0.987 | locus YDR318W, strain mcm21, active compounds read low 1.01 | locus YDR334W, strain swr1, active compounds read low 0.988 | locus YDR335W, strain msn5, active compounds read low 0.993 | locus YDR388W, active compounds read low 0.992 | locus YDR392W, strain spt3, active compounds read low 1.03 | locus YDR502C, strain sam2, active compounds read low 0.991 | locus YEL003W, strain gim4, active compounds read low 0.983 | locus YEL037C, strain rad23, active compounds read low 0.985 | locus YEL061C, strain CIN8 (second series), active compounds read low 0.975 | locus YEL061C, strain CIN8, active compounds read low 1.01 | locus YER015W, strain faa2, active compounds read low 0.984 | locus YER016W, strain bim1, active compounds read low 0.992 | locus YER110C, active compounds read low 0.99 | locus YER111C, strain swi4, active compounds read low 0.985 | locus YER155C, strain BEM2 (second series), active compounds read low 1.01 | locus YER155C, strain BEM2, active compounds read low 1.01 | locus YER167W, strain BCK2, active compounds read low 1.02 | locus YFR010W, strain ubp6, active compounds read low 0.981 | locus YGL078C, strain dbp3, active compounds read low 0.993 | locus YGL086W, strain mad1, active compounds read low 0.991 | locus YGL167C, strain pmr1, active compounds read low 0.971 | locus YGL173C, strain kem1, active compounds read low 0.99 | locus YGL227W, strain vid30, active compounds read low 0.974 | locus YGL240W, strain doc1, active compounds read low 1 | locus YGL248W, strain PDE1, active compounds read low 1.03 | locus YGL253W, strain hxk2, active compounds read low 0.977 | locus YGR078C, strain PAC10, active compounds read low 1.03 | locus YGR135W, strain pre9, active compounds read low 1.01 | locus YGR229C, strain SMI1, active compounds read low 1.01 | locus YGR252W, strain gcn5, active compounds read low 0.978 | locus YHR013C, strain ard1, active compounds read low 0.949 | locus YHR027C, strain rpn1, active compounds read low 0.989 | locus YHR030C, strain SLT2, active compounds read low 1.02 and 1 | locus YHR079C, strain IRE1 (second series), active compounds read low 1 | locus YHR079C, strain IRE1, active compounds read low 0.964 | locus YHR094C, strain hxt1, active compounds read low 0.989 | locus YHR129C, strain ARP1, active compounds read low 1.02 | locus YHR142W, strain chs7, active compounds read low 0.987 | locus YHR200W, strain rpn10, active compounds read low 0.989 | locus YIL066C, strain RNR3, active compounds read low 1.03 | locus YIL073C, strain SPO22, active compounds read low 0.994 | locus YIL125W, strain kgd1, active compounds read low 0.991 | locus YIR030C, strain dcg1, active compounds read low 1.01 | locus YJL092W, strain hpr5, active compounds read low 0.98 | locus YJL095W, strain BCK1 (second series), active compounds read low 0.991 | locus YJL095W, strain BCK1, active compounds read low 1.05 and 0.989 | locus YJL115W, strain asf1, active compounds read low 1 | locus YJL129C, strain trk1, active compounds read low 0.987 | locus YJL134W, strain LCB3, active compounds read low 1.02 | locus YJL154C, strain vps35, active compounds read low 0.989 | locus YJL164C, strain tpk1, active compounds read low 0.995 | locus YJL166W, strain qcr8, active compounds read low 0.989 | locus YJL168C, strain set2, active compounds read low 1 | locus YJL187C, strain SWE1 (second series), active compounds read low 1.02 | locus YJL187C, strain SWE1, active compounds read low 0.991 | locus YJR043C, strain POL32, active compounds read low 1.03 | locus YJR066W, strain TOR1, active compounds read low 0.945 | locus YKL009W, strain mrt4, active compounds read low 1.01 | locus YKL068W, active compounds read low 1.01 | locus YKL085W, strain MDH1 (second series), active compounds read low 0.997 | locus YKL085W, strain MDH1, active compounds read low 0.997 | locus YKL160W, strain elf1, active compounds read low 1 | locus YKL190W, strain CNB1, active compounds read low 1.02 | locus YKR001C, strain vps1, active compounds read low 0.999 | locus YKR026C, strain gcn3, active compounds read low 0.976 | locus YKR091W, strain srl3, active compounds read low 0.977 | locus YLL001W, strain dnm1, active compounds read low 0.99 | locus YLL026W, active compounds read low 0.98 | locus YLL041C, strain sdh2, active compounds read low 0.992 | locus YLR027C, strain aat2, active compounds read low 0.99 | locus YLR039C, strain RIC1, active compounds read low 1.08 | locus YLR058C, strain SHM2, active compounds read low 1.03 | locus YLR102C, strain apc9, active compounds read low 0.993 | locus YLR113W, strain HOG1, active compounds read low 0.949 | locus YLR221C, strain rsa3, active compounds read low 1 | locus YLR258W, strain gsy2, active compounds read low 0.97 | locus YLR262C, strain YPT6 (second series), active compounds read low 0.989 | locus YLR262C, strain YPT6, active compounds read low 1.09 | locus YLR268W, strain sec22, active compounds read low 0.984 | locus YLR320W, strain mms22, active compounds read low 0.984 | locus YLR330W, strain CHS5, active compounds read low 1.02 | locus YLR342W, strain FKS1 (second series), active compounds read low 1.04 | locus YLR342W, strain FKS1, active compounds read low 0.979 | locus YLR357W, strain rsc2, active compounds read low 1.01 | locus YLR370C, strain arc18, active compounds read low 1 | locus YLR371W, strain rom2, active compounds read low 0.981 | locus YLR384C, strain iki3, active compounds read low 0.991 | locus YLR418C, strain cdc73, active compounds read low 1.01 | locus YML016C, strain PPZ1, active compounds read low 1.02 | locus YML032C, strain rad52, active compounds read low 1.01 | locus YML120C, strain ndi1, active compounds read low 1.01 | locus YML124C, strain tub3, active compounds read low 0.991 | locus YMR058W, strain fet3, active compounds read low 1.01 | locus YMR078C, strain ctf18, active compounds read low 1 | locus YMR125W, strain sto1, active compounds read low 1 | locus YMR129W, active compounds read low 0.975 | locus YMR205C, strain PFK2, active compounds read low 0.96 | locus YMR223W, strain ubp8, active compounds read low 1.01 | locus YMR231W, strain pep5, active compounds read low 0.976 | locus YMR307W, strain GAS1, active compounds read low 1.07 | locus YNL067W, strain RPL9B, active compounds read low 1.03 | locus YNL071W, strain lat1, active compounds read low 1 | locus YNL183C, strain NPR1, active compounds read low 0.949 | locus YNL209W, strain ssb2, active compounds read low 0.986 | locus YNL233W, strain BNI4, active compounds read low 1.01 | locus YNL248C, strain rpa49, active compounds read low 1.05 | locus YNL250W, strain rad50, active compounds read low 1 | locus YNL271C, strain bni1, active compounds read low 0.995 | locus YNL298W, strain CLA4, active compounds read low 0.995 | locus YNL307C, strain MCK1, active compounds read low 0.987 | locus YNL322C, strain KRE1 (second series), active compounds read low 0.99 | locus YNL322C, strain KRE1, active compounds read low 1.02 | locus YNR049C, strain mso1, active compounds read low 0.986 | locus YNR052C, strain pop2, active compounds read low 0.984 | locus YOL012C, strain htz1 0.81 | locus YOL147C, strain pex11, active compounds read low 0.991 | locus YOR001W, strain rrp6, active compounds read low 1.01 | locus YOR061W, strain CKA2, active compounds read low 1.03 | locus YOR069W, strain VPS5, active compounds read low 1.01 | locus YOR070C, strain gyp1, active compounds read low 0.988 | locus YOR080W, strain dia2, active compounds read low 0.992 | locus YOR083W, strain WHI5, active compounds read low 1.01 | locus YOR106W, strain vam3, active compounds read low 0.977 | locus YOR136W, strain idh2, active compounds read low 0.98 | locus YOR144C, strain elg1, active compounds read low 0.986 | locus YOR184W, strain ser1, active compounds read low 0.99 | locus YOR231W, strain MKK1, active compounds read low 0.978 | locus YOR265W, strain rbl2, active compounds read low 0.988 | locus YOR270C, strain vph1, active compounds read low 0.976 | locus YOR290C, strain snf2, active compounds read low 1.01 | locus YOR316C, strain cot1, active compounds read low 0.997 | locus YPL051W, strain arl3, active compounds read low 1.01 | locus YPL078C, strain atp4, active compounds read low 0.995 | locus YPL106C, strain sse1, active compounds read low 1.05 | locus YPL240C, strain hsp82, active compounds read low 0.995 | locus YPL241C, strain CIN2, active compounds read low 1.02 | locus YPL256C, strain CLN2, active compounds read low 1.05 | locus YPR119W, strain clb2, active compounds read low 0.995 | locus YPR141C, strain kar3, active compounds read low 1 | locus YPR163C, strain tif3, active compounds read low 0.991 | locus YPR167C, strain met16, active compounds read low 0.995 | strain wtn01, active compounds read low 0.977

Reference: PubChem BioAssay AID1159580 (chemical genetic matrix, 2015)
